PubChem BioAssay AID1578 (Sanford-Burnham Center for Chemical Genomics, 2009)
The campaign covered roughly 290,000 compounds. About 3,000 (1%) were called active. No stated cut-off is given here; in the data, active means inhibition mostly above about 36% (no sharp cut-off); inactive means mostly below about 34%. Many of the other results were omitted from the sample, so actives are more common in it than they were.

Experiment: NOD1 signaling inhibitors, primary screen, cell-based, luminescence, uHTS (AID 1578);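 further: HEK-293T reporter cells stimulated with the NOD1 agonist gamma-tri-DAP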
Settings: NOD1-driven NF-kB luciferase reporter cells, at 4 µM, stronger effect = higher value
For `CC1CC(=O)N(CC(=O)NCc2ccccc2)c2ccccc2S1(=O)=O` (configuration not stated), the inhibition was -32.8% (inactive).
With `CCc1nc(SCC(=O)N2CCCc3ccccc32)c2oc3ccccc3c2n1` the inhibition was 0.5% (inactive).
For `Cn1c(=O)oc2cc(S(=O)(=O)NCCC(=O)N3CCN(c4ccccc4)CC3)ccc21`, the inhibition was -5.7% (inactive).
In the case of `Cc1cc(C)c(C#N)c(SCc2cc3c(cc2Cl)OCO3)n1`, the inhibition is reported as 26.9% (inactive).
In the case of `COc1cccc(C(=O)NCCCNC(=O)c2cccc(OC)c2)c1`, the inhibition is reported as -4.9% (inactive).
For `CCOc1ccc2nc(SCC(=O)c3ccc(O)cc3O)sc2c1`, the inhibition was 51.8% (active).
In the case of `CCOC(=O)c1c(C)[nH]c(C(=O)O)c1C`, the inhibition is reported as 7.9% (inactive).
With `O=C(CSc1nnc(-c2ccccc2Br)o1)Nc1cccc2ccccc12` the inhibition was -22.5% (inactive).
In the case of `COc1ccc(-c2nsc3c(N4CCCCC4C)ncnc23)cc1` (configuration not stated), the inhibition is reported as 77.6% (active).
In the case of `Cc1nn(CCC#N)c(N)c1C1(O)C(=O)Nc2c(Cl)cc(Cl)cc21` (configuration not stated), the inhibition is reported as -6.9% (inactive).
For `O=C(CCC(=O)Nc1nnc(C2CCCCC2)s1)NCc1ccc(F)cc1`, the inhibition was -10.8% (inactive).
With `CC(=O)N1c2ccccc2C(C)(c2ccccc2)CC1(C)C` (configuration not stated) the inhibition was 0.7% (inactive).
For `Cc1ccc(NC(=O)Nc2cnc3ccccc3c2)cc1`, the inhibition was -44.8% (inactive).
For `NC(=O)C1(N2CCCCC2)CCN(C(=S)Nc2ccc(S(N)(=O)=O)cc2)CC1`, the inhibition was -18.7% (inactive).
With `Cc1ccc2occ(/C=N/NC(=O)c3ccccc3Br)c(=O)c2c1` the inhibition was 29.9% (inactive).
With `CS(=O)(=O)N(CCCC(=O)N1CCCCCC1)c1cccc(Cl)c1` the inhibition was 0.2% (inactive).
In the case of `Cc1oc(-c2ccc3c(c2)OCCO3)cc1C(=O)O`, the inhibition is reported as 89.2% (active).
For `CC(=O)Nc1ccc(OCc2nnc(-c3ccc(Cl)cc3)o2)cc1`, the inhibition was -27.9% (inactive).
With `CCOC(=O)C1CCN(S(=O)(=O)c2c(C)noc2C)CC1` the inhibition was -15.9% (inactive).
For `CC(C(=O)NCc1ccccc1)N1C(=O)C2CC=C(Cl)CC2C1=O` (configuration not stated), the inhibition was 13.9% (inactive).
With `CC(=O)OCC(=O)Nc1cc(S(=O)(=O)N2CCCCCC2)ccc1Cl` the inhibition was -22.1% (inactive).
With `CC(Sc1nc(N)c2c3c(sc2n1)CSC(C)(C)C3)C(=O)Nc1ccccc1` (configuration not stated) the inhibition was 66.5% (active).
With `COc1cccc(CN(C)CC(=O)NCc2ccccc2Cl)c1` the inhibition was 8.1% (inactive).
In the case of `COc1ccc(/C=C/C(=O)c2ccncc2)c2ccccc12`, the inhibition is reported as 6.3% (inactive).
With `COc1ccc(C(=O)NC(=S)N(C)Cc2ccccc2)cc1Br` the inhibition was 45% (active).
For `Cc1ccccc1N(C(=O)Cc1ccsc1)C(C(=O)NC1CCCCC1)c1ccc(F)cc1` (configuration not stated), the inhibition was -25.2% (inactive).
For `O=C(O)c1ccc(Sc2nnnn2-c2ccccc2)c([N+](=O)[O-])c1`, the inhibition was -15.3% (inactive).
For `Cc1cc(C)c2c(C)nn(-c3ccccc3)c2n1`, the inhibition was -3.5% (inactive).
For `O=C(c1ccc(Sc2cccc(Cl)c2)c([N+](=O)[O-])c1)N1CCN(c2ccccn2)CC1`, the inhibition was -34.4% (inactive).
For `Cc1ccc(-c2nc(N3CCOCC3)sc2C(=O)N2CCOCC2)cc1`, the inhibition was -12.2% (inactive).
For `COc1ccc(CCNc2oc(COc3ccccc3)nc2C#N)cc1`, the inhibition was -56.7% (inactive).
In the case of `Clc1ccc(/C=C/c2ncc[nH]2)c(Cl)c1`, the inhibition is reported as -2% (inactive).
With `Cc1nnsc1NC(=O)OCc1ccc(C(C)(C)C)cc1` the inhibition was 58.9% (inactive).
In the case of `COc1ccc(Oc2nccc(OC)c2C#N)cc1`, the inhibition is reported as -18.4% (inactive).
With `CC(C)c1ccc(/C=N/Nc2ccc(C(=O)O)cc2)cc1` the inhibition was 64.4% (active).
In the case of `Cc1cccc(-n2ncc3c(N4CCCC4)ncnc32)c1`, the inhibition is reported as -40.5% (inactive).
In the case of `Fc1ccc(Nc2nnc(C(F)(F)F)s2)cc1`, the inhibition is reported as 3.4% (inactive).
With `N#CCOC(=O)[C@H](Cc1ccccc1)N1C(=O)c2ccccc2C1=O` the inhibition was -3.8% (inactive).
In the case of `CCC1Oc2ccc(C)cc2N(CC(=O)NCCN2CCOCC2)C1=O` (configuration not stated), the inhibition is reported as -21% (inactive).
With `CCCCc1c(C)nc2ccc(Br)cc2c1SCCC#N` the inhibition was 19.5% (inactive).
In the case of `c1ccc(-c2cccc(-c3ccccn3)n2)nc1`, the inhibition is reported as 90.2% (active).
In the case of `Cc1ccc2sc(NC(=O)CSc3nc(C)cc(C)c3C#N)nc2c1`, the inhibition is reported as -16.6% (inactive).
With `COc1ccc(CCNC(=O)c2cccs2)cc1OC` the inhibition was -51.6% (inactive).
In the case of `O=C(CN1C(=O)S/C(=C\c2cccs2)C1=O)Nc1ccc(O)cc1C(=O)O`, the inhibition is reported as 38.9% (inactive).
With `COc1ccccc1N1CCN(CC(O)c2ccc3cc[nH]c3c2)CC1` (configuration not stated) the inhibition was -10.9% (inactive).
With `CC1Cc2ccccc2N1CC(=O)Nc1ccc(S(=O)(=O)N(C)C)cc1` (configuration not stated) the inhibition was -7.7% (inactive).
In the case of `CC(C)C(=O)NC(NC1CCS(=O)(=O)C1)C(Cl)(Cl)Cl` (configuration not stated), the inhibition is reported as -26.8% (inactive).
With `CC(=O)NC1(c2ccccc2)CCN(c2nc(C)cc(C)n2)CC1` the inhibition was -0.9% (inactive).
In the case of `CC(C)CCN1C(=O)c2ccccc2C1C(=O)NCc1cccnc1` (configuration not stated), the inhibition is reported as 7.5% (inactive).
In the case of `CCOC(=O)c1cnc(Nc2nc3ccccc3o2)nc1CN1CCN(C)CC1`, the inhibition is reported as -1.5% (inactive).
In the case of `Cc1cc(-c2n[nH]c(=S)n2-c2ccc(C)c(C)c2)no1`, the inhibition is reported as 84% (active).
For `CCc1c(C)nc(Nc2nc(C)c3cc(OC)ccc3n2)[nH]c1=O`, the inhibition was -42.8% (inactive).
For `CCCCc1ccc(NC(=O)C(=O)NCCN2CCN(Cc3ccc([N+](=O)[O-])cc3)CC2)cc1`, the inhibition was 34.7% (active).
With `O=[N+]([O-])/C=C/c1ccc2c(ccn2Cc2ccccc2)c1` the inhibition was -4.4% (inactive).
With `CCOC(=O)CC(NC(=O)c1ccco1)c1ccccc1Cl` (configuration not stated) the inhibition was -14.8% (inactive).
In the case of `O=c1[nH]c(CSc2ncnc3sc(-c4ccccc4)cc23)nc2ccccc12`, the inhibition is reported as 6.6% (inactive).
In the case of `Cc1cccnc1CN1CCN(C(=O)CCc2nnc(CCc3ccccc3)o2)CC1`, the inhibition is reported as -55.3% (inactive).
With `Oc1ccc(C[C@@H]2CNC(=S)N2CCCCC2CCCCC2)cc1` the inhibition was -30.3% (inactive).
For `CN1C(=O)SC(Nc2cccc3ccccc23)C1=O` (configuration not stated), the inhibition was -30.3% (inactive).
With `O=C(CCl)NC1CCCc2ccccc21` (configuration not stated) the inhibition was 59% (active).
In the case of `Fc1ccc2nc(Nc3nc4c(F)cc(F)cc4s3)sc2c1`, the inhibition is reported as 2.7% (inactive).
For `CCOC(=O)c1cnn(-c2nc(SC)nc3sc4c(c23)CCCC4)c1N`, the inhibition was -0.3% (inactive).
